Results reported in PubChem BioAssay AID2284187 (EPA ToxCast).
Records with an inconclusive call do not appear. Activity calls are given as the source filed them. How the source made its calls: active means hit-call score of the fitted dose curve at least 0.9, where 1 is the maximum; inconclusive means response in the unintended direction; inactive means score below 0.9.

What follows are compounds tested against rat GHB Receptor Antagonism, Tspan17 (gene 306771) (UniProt Q4V8E0) (assay: ERF_FR_GPCR_rGHB: Eurofins (ERF) G Protein-Coupled Receptor (GPCR) Radioligand Binding LeadHunter Assay for rat GHB Receptor Antagonism).
rat GHB Receptor Antagonism, Tspan17 (gene 306771), sequence (Q4V8E0 whole entry, looked up): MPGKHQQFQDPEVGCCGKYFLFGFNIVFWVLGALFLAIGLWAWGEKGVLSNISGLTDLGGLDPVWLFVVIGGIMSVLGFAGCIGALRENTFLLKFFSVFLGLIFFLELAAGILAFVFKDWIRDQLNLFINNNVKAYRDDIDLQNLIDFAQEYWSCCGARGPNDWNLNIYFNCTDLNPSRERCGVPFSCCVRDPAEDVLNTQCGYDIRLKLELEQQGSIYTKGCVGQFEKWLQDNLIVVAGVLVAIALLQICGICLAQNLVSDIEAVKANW
Protocol: ERF_FR_GPCR_rGHB is a biochemical, single-readout assay that uses extracted gene-proteins in a cell-free assay. Measurements were taken 2 hour after chemical dosing in a 96-well plate. See GHB Rat Binding (Antagonist Radioligand) Assay, Cerep.ERF_FR_GPCR_rGHB is an assay component calculated from the ERF_FR_GPCR_rGHB assay. It is designed to measure radioligand binding using a type of binding reporter as detected by scintillation counting with radiometry technology.Data from the assay component ERF_FR_GPCR_rGHB was analyzed at the assay endpoint, ERF_FR_GPCR_rGHB, in the positive analysis fitting direction relative to DMSO as the negative control and baseline of activity. Using a type of binding reporter, loss-of-signal activity can be used to understand changes in binding as they relate to gene TSPAN17. To generalize the intended target to other relatable targets, this assay endpoint is annotated to the gpcr intended target family, where the subfamily is ghb .
Brain cortex of Wistar derived rats weighing 175 +/- 25 g are used to prepare GHB receptors in potassium buffer pH 6.0. A 1 mg aliquot is incubated with 20 nM [3H] NCS382 for 120 minutes at 4 C. Non-specific binding is estimated in the presence of 1 mM NCS382. Membranes are filtered and washed, the filters are then counted to determine [3H] NCS382 specifically bound. […]

**Q.** COc1cc(/C=C/C(=O)CC(=O)/C=C/c2ccc(O)c(OC)c2)ccc1O was tested. Which AC50 did it give?
**A.** 1.59 µM (active)

**Q.** Which AC50 does the source give for O=C(/C=C/c1ccc(O)cc1)CC(=O)/C=C/c1ccc(O)cc1 here?
**A.** 1.67 µM (active)
